In PubChem BioAssay AID504660 (National Center for Advancing Translational Sciences (NCATS), 2011):
In all, about 360,000 compounds went through this assay and about 3,700 (1%) were called active. Only a selection was taken, and actives are over-represented in it overall. Unmarked numbers belong to inactive results. No stated cut-off is given here; in the data, active means activation above about 30%; inactive means the rest.

These compounds were tested against D(1A) dopamine receptor (Homo sapiens) (UniProt P21728) (assay: Allosteric Agonists of the Human D1 Dopamine Receptor: qHTS). Details: HEK293 T-REx D1 cells, calcium flux, agonist mode; at 2 µM; active compounds read high.
In short: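 Agonism was scored from calcium flux recorded over 180 s (1 read/s) after pintool compound addition, following a 10-cycle baseline. Cells were inducible force-coupled HEK293 TREx D1, plated overnight at 30 C and loaded with no-wash calcium dye.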
Further: 0% is about no effect.

Sequence of D(1A) dopamine receptor (Homo sapiens) (P21728 whole entry, looked up): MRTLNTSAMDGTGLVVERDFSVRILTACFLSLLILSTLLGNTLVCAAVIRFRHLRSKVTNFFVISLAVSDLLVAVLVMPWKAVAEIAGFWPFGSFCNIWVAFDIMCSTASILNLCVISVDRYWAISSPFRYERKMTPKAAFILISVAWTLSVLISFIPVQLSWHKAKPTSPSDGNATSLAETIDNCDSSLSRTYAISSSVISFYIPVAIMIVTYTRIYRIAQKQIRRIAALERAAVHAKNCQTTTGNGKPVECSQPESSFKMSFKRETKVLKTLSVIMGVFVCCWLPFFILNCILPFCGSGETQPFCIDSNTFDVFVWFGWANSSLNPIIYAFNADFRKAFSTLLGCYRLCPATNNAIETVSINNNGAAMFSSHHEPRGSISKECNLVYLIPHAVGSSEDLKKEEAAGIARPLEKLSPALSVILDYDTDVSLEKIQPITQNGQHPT

`Cc1c(NC(=O)c2cc(-c3ccc(Cl)s3)nc3ccccc23)c(=O)n(-c2ccccc2)n1C` was tested. Which activation did it give?
Its activation is 0.635%.

With `Oc1ccc(-c2nc3ccc(Cl)cn3c2Nc2ccc3c(c2)OCO3)cc1` as the compound, how does the activation read?
The activation was 2.27%.

`Cc1cc(NC(=O)C2CCC(CNS(=O)(=O)c3ccc(Br)s3)CC2)ccc1Br` (configuration not stated) was tested. Which activation did it give?
Its activation is 9.94%.

`COc1ccc(-c2nc(CN3CCC(C(=O)NCc4ccccc4)CC3)c(C)o2)cc1OC` was tested. Which activation did it give?
The activation was -1.51%.

With `Cc1ccc(S(=O)(=O)N2[C@@H](c3ccccc3F)C(C(=O)O)=CC[C@H]2c2ccc(Cl)cc2)cc1` as the compound, how does the activation read?
The activation was 3.48%.

With `COCCNc1ncnc2c1c(-c1ccccc1)cn2-c1ccc(C)c(Cl)c1` as the compound, how does the activation read?
Its activation is 2.02%.

With `Cc1ccc2c(=O)c(C(=O)c3cccc(Cl)c3)cn(CC(=O)NCc3ccccc3)c2n1` as the compound, how does the activation read?
The activation was 0.234%.

`CCCCCCCCCCOC(=O)C[N+](C)(C)CC1CCCCC1O` (configuration not stated) was tested. Which activation did it give?
The activation was 31.1% (active).

For `Cc1ccc(C(=O)N/C(=C/c2ccco2)C(=O)NCCc2c[nH]c3ccccc23)cc1C`, which activation is on record?
Its activation is 2.88%.

How did the activation turn out when `O=C(Cn1cc(SCc2ccccc2)c2ccccc21)N1CCCCC1` was run?
The activation was 0.868%.

`CC(NC(=O)Cn1cc(C(F)(F)F)cc(Cl)c1=O)c1ccccc1` (configuration not stated) was tested. Which activation did it give?
The activation was -0.532%.

How did the activation turn out when `O=C(CSc1ccc([N+](=O)[O-])cn1)Nc1ccc(N2CCOCC2)cc1` was run?
Its activation is 0.916%.

For `NC(=O)C1=C[C@@H](c2csc3ccccc23)C[C@@H](OCc2ccc(CO)cc2)O1`, which activation is on record?
The activation was 11.8%.

Which activation does the source give for `Cc1cccc(OCC(O)Cn2c(=N)n(CCN3CCOCC3)c3ccccc32)c1` (configuration not stated) here?
The activation was 0.333%.

Which activation does the source give for `CCN(Cc1ccccc1)C(=O)Cc1ccc(OC)c(S(=O)(=O)N2CCOCC2)c1` here?
The activation was 3.33%.

With `Cc1c(C(=O)NCc2ccccc2Br)oc2ccc3c(c12)C(=O)CC(C)(C)O3` as the compound, how does the activation read?
The activation was 5.52%.

How did the activation turn out when `Cc1cc(Br)ccc1NC(=S)NC1CCCC1` was run?
The activation was 9.12%.

`Cc1ccc(CN2CCC(CNC(=O)c3cnn(-c4ccc(C)cc4)c3C3CCN(C(=O)OC(C)(C)C)CC3)CC2)cc1` was tested. Which activation did it give?
The activation was 33.1% (active).

How did the activation turn out when `O=C(NCC(c1ccc2c(c1)OCO2)N1CCN(c2ccccc2)CC1)C(=O)Nc1ccccc1F` (configuration not stated) was run?
The activation was 1.27%.

With `Cc1nc(-c2ccc(Cl)cc2)sc1C1(C)CC(c2ccccc2F)=NO1` (configuration not stated) as the compound, how does the activation read?
Its activation is 6.23%.

Which activation does the source give for `COc1c(F)c(F)c(C(=O)O)c(Nc2ccccc2C)c1F` here?
The activation was 1.04%.

For `COc1cc(=O)[nH]c(=O)n1C(=O)Cc1ccccc1`, which activation is on record?
Its activation is 3.4%.

With `Cc1ccccc1CSc1nnc(-c2ccccc2)c(=O)[nH]1` as the compound, how does the activation read?
Its activation is 0.158%.

With `COc1ccc(-c2nn3c(-c4ccc(OC)cc4)nnc3c3ccccc23)cc1` as the compound, how does the activation read?
The activation was -0.437%.

For `Cc1ccc(OC(=O)CSc2nnc(-c3cccs3)o2)cc1`, which activation is on record?
The activation was 1.31%.

For `COc1cccc(Cn2c(SCc3ccc(C(=O)N4CCCCC4)cc3)nc3ccncc32)c1`, which activation is on record?
Its activation is -0.712%.

For `COc1ccc(C(=O)NC(=O)CSc2nnc(-c3ccco3)n2-c2ccccc2)cc1`, which activation is on record?
The activation was 1%.

`CCOC(=O)c1c(NC(=O)/C(C#N)=C/c2ccccc2)sc2c1CCC2` was tested. Which activation did it give?
The activation was 0.119%.

For `COc1ccccc1Cn1c(CO)nc2ccccc21`, which activation is on record?
The activation was 2.48%.

For `CCOc1ccc(S(=O)(=O)Nc2ccc3oc4c(c3c2)CC(C)CC4)cc1` (configuration not stated), which activation is on record?
Its activation is 8.18%.

For `CCOc1ccc(N(CC)C(=O)C2CCN(S(=O)(=O)c3cccc4nonc34)CC2)cc1`, which activation is on record?
Its activation is 0.273%.

With `CN(C)CCCNC(=S)N1CCC(c2nc3ccccc3[nH]2)CC1` as the compound, how does the activation read?
Its activation is -0.699%.

How did the activation turn out when `CC(=O)OC1=C(C(C)=O)N(Cc2ccccc2)S(=O)(=O)c2ccccc21` was run?
The activation was -0.292%.

`CN(C)CCCN(C(=O)c1ccc(S(=O)(=O)N2CCCCCC2)cc1)c1nc2ccc(Br)cc2s1` was tested. Which activation did it give?
The activation was 42.8% (active).

How did the activation turn out when `CCOC(=O)c1ccc(N2C(=O)c3n[nH]c(C)c3C2c2ccc(O)c(OC)c2)cc1` (configuration not stated) was run?
The activation was 0.253%.

`c1ccc(C2CNCc3c2ccc2ccccc32)cc1` (configuration not stated) was tested. Which activation did it give?
Its activation is 45.9% (active).

For `COC(=O)CNS(=O)(=O)c1ccc(Cc2ccc(S(=O)(=O)NCC(=O)OC)cc2)cc1`, which activation is on record?
Its activation is 2.26%.

Which activation does the source give for `c1ccc2c(NC3C4CC5CC(C4)CC3C5)nc(N3CCOCC3)nc2c1` (configuration not stated) here?
Its activation is 38.3% (active).

Which activation does the source give for `CCc1cccc(NC(=O)c2cc(-c3ccccc3)n[nH]2)c1` here?
The activation was 12.3%.

Which activation does the source give for `COc1cccc(CNC(=O)c2ccc3c(c2)N(Cc2ccc(C(F)(F)F)cc2)C(=O)c2ccccc2S3)c1OC` here?
Its activation is 7.24%.

`COc1cccc(C(=O)c2sc3nc(-c4ccccc4)cc(C(F)(F)F)c3c2N)c1` was tested. Which activation did it give?
The activation was 171% (active).

With `CCOCCCNC(=O)c1cn(CC)c2ccc(S(=O)(=O)N3CCc4ccccc4C3)cc2c1=O` as the compound, how does the activation read?
Its activation is 0.286%.

Which activation does the source give for `Cc1cccc(NC(=O)c2ccc(F)c(S(=O)(=O)N(C)C3CCCCC3)c2)c1` here?
The activation was 0.598%.

For `Cc1cc(C)cc(NS(=O)(=O)c2cc3c(cc2C)NC(=O)CO3)c1`, which activation is on record?
Its activation is 3.6%.

`Cc1cccc(C(=O)Nc2ccc(-c3nc4ncccc4o3)cc2C)c1` was tested. Which activation did it give?
Its activation is 0.768%.

How did the activation turn out when `CCn1cc(C(=O)N2CCN(c3cc(Cl)ccc3C)CC2)c(=O)c2cc(S(=O)(=O)N3CCCC3)ccc21` was run?
The activation was -0.309%.

Which activation does the source give for `N#C/C(=C/c1ccc(N2CCCCC2)o1)C(=O)NCCc1c[nH]c2ccccc12` here?
Its activation is 78.8% (active).

`N#Cc1c(-c2ccccc2)nc(SCc2cccc(C(F)(F)F)c2)[nH]c1=O` was tested. Which activation did it give?
The activation was 42.4% (active).

`COc1ccccc1CNC(=O)c1ccc(CS(=O)(=O)c2ccccc2)o1` was tested. Which activation did it give?
Its activation is 30.2% (active).

`Cc1ccc(O)c(NC(=O)CCS(=O)(=O)c2nc(-c3ccc4c(c3)OCO4)cc(C(F)(F)F)n2)c1` was tested. Which activation did it give?
The activation was 5.29%.

With `CCOc1ccccc1NC(=O)C1=C(C)Nc2ncnn2C1c1ccc(NC(C)=O)cc1` (configuration not stated) as the compound, how does the activation read?
The activation was 1.04%.

For `O=C(COc1ccccc1)OCc1cc(=O)n2nc(-c3cccs3)sc2n1`, which activation is on record?
The activation was 3.1%.

With `CCCS(=O)(=O)c1ncc(Cl)c(C(=O)Nc2scc(-c3ccccc3)c2C(=O)OCC)n1` as the compound, how does the activation read?
Its activation is 5.24%.

`COc1ccc(N2CCN(C(=O)[C@@H](NC(=O)c3cc(OC)cc(OC)c3)C(C)C)CC2)cc1` was tested. Which activation did it give?
The activation was -0.0979%.

Which activation does the source give for `O=C(NCc1ccccc1)c1cc(-c2cccc(Cl)c2)on1` here?
Its activation is 3.77%.

For `CCOc1ccc(Nc2oc(/C=C/c3ccc(F)cc3)nc2C#N)cc1`, which activation is on record?
The activation was -0.316%.

With `O=S(=O)(c1ccc2c(c1)OCCO2)N1CCN(S(=O)(=O)c2cc(F)ccc2F)CC1` as the compound, how does the activation read?
The activation was 6.6%.

Which activation does the source give for `CCc1ccc2nc(N(CCCN(C)C)C(=O)c3ccc4c(c3)OCCO4)sc2c1` here?
Its activation is 53.9% (active).

For `COc1cc(OC)c(NC(=O)C2CCCN2C(=O)OCc2ccccc2)cc1Cl` (configuration not stated), which activation is on record?
Its activation is -0.285%.

Which activation does the source give for `Cc1ccccc1-n1c(C)cc(/C=N/NC(=O)c2ccc(CN3CCOCC3)cc2)c1C` here?
The activation was 9.59%.

How did the activation turn out when `NC(=O)c1ccc(NC(=O)COC(=O)c2c3c(nc4ccccc24)/C(=C\c2ccc4c(c2)OCO4)CCC3)cc1` was run?
Its activation is 51.7% (active).

How did the activation turn out when `COc1ccc(-c2c(C)nn3c(N4CCC(C(=O)NCCC(C)C)CC4)cc(C)nc23)cc1OC` was run?
The activation was 1.66%.

How did the activation turn out when `CCOc1ccccc1CNCc1c(C(=O)O)c(C)n(Cc2ccc(C)cc2)c1C` was run?
The activation was 3.68%.

`CN(Cc1ccccc1)C(=O)CCS(=O)(=O)c1cc(Br)cc2c1N(C(=O)C1CC1)CC2` was tested. Which activation did it give?
Its activation is 0.148%.

How did the activation turn out when `Cc1ccccc1Nc1c(-c2ccccc2)nc2ncccn12` was run?
Its activation is -0.718%.

How did the activation turn out when `CCOc1cccc(C(=O)Nc2nnc(S(=O)(=O)N(C)c3ccc(C)cc3)s2)c1` was run?
Its activation is -0.514%.

How did the activation turn out when `CCOC(=O)c1c(C)[nH]c(C)c1S(=O)(=O)NCC(=O)NCc1cccc(C)c1` was run?
The activation was 6.99%.

With `CCc1ccc(-c2nn(-c3ccccc3)cc2CSC(=N)N)cc1` as the compound, how does the activation read?
Its activation is 47.5% (active).

With `Cc1ccc(C(=O)Nc2nc(-c3ccccc3)ns2)cc1` as the compound, how does the activation read?
Its activation is -0.0471%.

For `Oc1ccc(Cl)cc1C1C=C(c2ccc3c(c2)OCO3)NC(c2c(F)cccc2Cl)N1` (configuration not stated), which activation is on record?
The activation was 21.1%.

`CCCCCCCCCCOC(=O)Cn1c(COc2cccc(OC)c2)[n+](C)c2ccccc21` was tested. Which activation did it give?
Its activation is 116% (active).

With `CC1CN(C(=S)Nc2ccc(Br)cc2Cl)CC(C)O1` (configuration not stated) as the compound, how does the activation read?
Its activation is -0.955%.

For `COc1ccc(N2CCN(C(=O)CSCc3nc(-c4ccccc4Cl)oc3C)CC2)cc1`, which activation is on record?
The activation was 7.67%.

For `COC(=O)c1ccccc1NC(=O)CN(Cc1ccc(Cl)cc1)S(C)(=O)=O`, which activation is on record?
The activation was 3.99%.

`Cc1cccc(Nc2cc(C)nc(-n3nc(C)cc3C)n2)c1` was tested. Which activation did it give?
The activation was -1.13%.

Which activation does the source give for `Cc1ccc(NC(=O)CN2C(=O)NC(C)(c3ccc(Cl)cc3)C2=O)c(Br)c1` (configuration not stated) here?
Its activation is 37.2% (active).

With `CCC1CN(S(=O)(=O)c2cc(-c3cc(C)no3)ccc2C)c2cc(C)ccc2O1` (configuration not stated) as the compound, how does the activation read?
The activation was 8.44%.

With `COc1ccc(CNc2nc(-c3ccc(Cl)cc3)cc(C(F)(F)F)n2)cc1` as the compound, how does the activation read?
Its activation is 41.5% (active).

How did the activation turn out when `CC(C)(C)NCCCOc1ccc(Cl)cc1C(C)(C)C` was run?
Its activation is 59.2% (active).

With `Cc1ccc2nc(N3C(=O)C(O)=C(C(=O)c4ccco4)C3c3cccc(O)c3)sc2c1` (configuration not stated) as the compound, how does the activation read?
The activation was 7.96%.

Which activation does the source give for `Cc1cc(C(=O)Nc2cccc(C(F)(F)F)c2)c2c(C)nn(-c3cccc(F)c3)c2n1` here?
Its activation is 19.5%.

With `CCCn1c(NCc2ccc(N(CC)CC)cc2)nc2ccccc21` as the compound, how does the activation read?
Its activation is 15.4%.

For `O=C(Nc1ccccc1)N1CCC(C(=O)N2CCN(Cc3ccccc3)CC2)CC1`, which activation is on record?
Its activation is 0.0463%.

For `COc1cc(Br)cc2cc(S(=O)(=O)c3ccccc3)c(=O)oc12`, which activation is on record?
Its activation is 2.11%.

How did the activation turn out when `COc1cccc(C(=O)NCC(=O)OCc2cc(=O)n3ccsc3n2)c1` was run?
The activation was -0.454%.

With `COc1ccccc1C(=O)Nc1c(C(=O)N(C)Cc2ccccc2)sc2nc(C)c(Cl)c(C)c12` as the compound, how does the activation read?
The activation was 1.11%.

With `Cc1cccc(NC(=O)Cn2c(=O)n(Cc3ccccc3)c(=O)c3c(C)c(C)sc32)c1` as the compound, how does the activation read?
Its activation is 1.32%.
